The entries come from a sample that favours hits as a whole.
FECH block = human FECH heme synthesis enzyme inhibition; P22830; calls only at 10 µM (by protocol); purified FECH, Ni-mesoporphyrin absorbance 550 nm; 3.3% of 20,000 active;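 active means enzyme reaction rate more than 3 SD below the solvent-only control wells on the same plate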;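 further: lower slope than DMSO wells means FECH inhibition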
Target sequence (P22830 whole entry, looked up): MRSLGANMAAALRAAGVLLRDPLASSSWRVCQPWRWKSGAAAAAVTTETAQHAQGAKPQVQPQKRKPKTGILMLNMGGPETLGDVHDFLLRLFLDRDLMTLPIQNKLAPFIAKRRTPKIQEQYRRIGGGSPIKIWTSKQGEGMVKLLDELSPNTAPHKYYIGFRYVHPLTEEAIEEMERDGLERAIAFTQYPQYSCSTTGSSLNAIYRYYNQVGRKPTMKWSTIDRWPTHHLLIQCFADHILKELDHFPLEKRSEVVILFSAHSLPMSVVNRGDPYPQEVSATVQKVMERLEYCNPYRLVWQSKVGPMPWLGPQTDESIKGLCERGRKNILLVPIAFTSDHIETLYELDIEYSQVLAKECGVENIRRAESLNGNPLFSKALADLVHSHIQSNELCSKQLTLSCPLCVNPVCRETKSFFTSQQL
Each line names hits and unclear results; the compound was inactive in the other large screens.

O=C(CCC(=O)N1CCOC2(CNCCOC2)C1)NC1CCCC1 (stereo not drawn)	none
Cn1c(=O)c(C(=O)Nc2ccc(Cl)cc2)nc2ccccc21	none
Cc1ccccc1NS(=O)(=O)c1cc(N2C(=O)CCS2(=O)=O)ccc1C	FECH block active
Cc1ccc(N2C(=O)CCS2(=O)=O)cc1S(=O)(=O)Nc1ccccc1	FECH block active
CCCCOc1ccc(S(=O)(=O)N2CCN(c3nc(C)cc(N4CCCCC4)n3)CC2)cc1	none
O=S(=O)(NCCc1csc(-c2ccncc2)n1)NCc1ccccc1	FECH block active
c1cc(C2CCCC2)nc(NC2CCOC2)n1 (stereo not drawn)	none
Cc1cc(F)ccc1NC(=O)C1CCN(c2ccc(-c3cccs3)nn2)CC1	none
Cc1cc(NC(=O)c2ccc(OC(C)C)cc2)n(-c2ncnc3c2cnn3-c2ccccc2)n1	none
O=S(=O)(NCc1cnn2ccccc12)c1cc2ccccc2o1	none
CCC1=C(c2ccc(OC)cc2)S(=O)(=O)N(CC(=O)NCc2cccc(Br)c2)C1=O	none
Cc1nc(CN2CCN(C(=O)c3cnn(Cc4ccccc4)c3)CC2)no1	FECH block active
OCCCn1cnc(-c2ccccc2)c1-c1cc(F)c(F)cc1F	none
Cc1cc(NC(=O)c2ccc(F)c(F)c2)n(-c2ncnc3c2cnn3-c2cccc(C)c2C)n1	none
Cc1ccccc1-c1nc2nc(CNC(C)C)cc(=O)n2[nH]1	none
O=C(CCC(=O)N1CCc2cc(S(=O)(=O)Nc3ccc4c(c3)OCO4)ccc21)N1CCOCC1	none
Nc1nnc(CCCNC(=O)c2ccccc2N2CCOCC2)s1	none
NS(=O)(=O)c1ccc(CCNC(=O)CCN2C(=O)c3cccnc3Sc3ccccc32)cc1	FECH block active
Cc1cc(C)n2nc(CN(C(=O)c3ccc(C(C)(C)C)cc3)c3cccc(Cl)c3)nc2n1	none
COc1ccc(CN2CCN(C(=O)c3nc4ccccc4n(C)c3=O)CC2)c(OC)c1OC	FECH block active
CCOc1cccc(CN2CCC(Cc3nnc(SC)n3C)CC2)c1O	none
COc1ccc(S(=O)(=O)N2CCN(c3cc(-c4ccc(C)cc4)ncn3)CC2)cc1Cl	none
CCc1ccc(-c2noc3c(=O)n(CCC(=O)Nc4ccc(S(N)(=O)=O)cc4)cnc23)cc1	none
COc1ccc(CNc2nc3nc(CN4CCc5ccccc5C4)cc(=O)n3[nH]2)cc1	FECH block active
CCCN1CCC(Cc2noc(-c3cnc4c(c3)nnn4C)n2)CC1	none
Cc1cccc(Cl)c1S(=O)(=O)N1CC(c2ccccn2)C1	none
O=C(CCN1CCCCO1)NCC(c1ccccc1)C1CCCC1 (stereo not drawn)	FECH block active
O=c1c(Nc2ccc(Cl)cc2)c(-c2ccc3c(c2)CCCC3)c1=O	none
CC1CCN(c2ccc(NC(=O)CN3C(=O)c4ccccc4S3(=O)=O)cc2Cl)CC1	none
Cc1cccc(NC(=O)Nc2c(C)nc3nc(C)[nH]n3c2=O)c1	none
Cc1ccc(C(=O)N(Cc2nc3nc(C)cc(C)n3n2)c2ccc(Cl)cc2)cc1	none
CC(Cn1cncn1)Nc1ccc(-c2nccn2C)nn1 (stereo not drawn)	none
COc1cccc(Cn2c(CNC(=O)c3ccc(Cl)cc3)nc3cccnc32)c1	none
Cc1ccc(CN2CCN(CC(=O)NCc3ccccc3Cl)S2(=O)=O)cc1	none
CCOc1ccc(NCc2cc(=O)n3[nH]c(-c4ccc(C(C)(C)C)cc4)nc3n2)cc1	FECH block active
CNC(=O)c1ccc(Cn2c(=O)c3cc(OC)c(OC)cc3n(CC(=O)NC(C)C)c2=O)cc1	none
CCc1c(C)nc2ncnn2c1Sc1ccc(NC(=O)NCc2ccc(F)cc2)cc1	none
Cc1ccc(NC(=O)CN2CCN(Cc3ccc(F)cc3)S2(=O)=O)cc1	none
COc1ccccc1NC(=O)CN1CCN(Cc2ccccc2Cl)S1(=O)=O	none
O=C(CN1c2ccc(F)cc2-c2ccccc2S1(=O)=O)NCCN1CCOCC1	none
CC(C)(C)c1ccc(-c2nc3nc(CNc4cccc(C(F)(F)F)c4)cc(=O)n3[nH]2)cc1	none
Cc1cc(C)n(-c2ccc(C(=O)N(Cc3nccs3)C3CC3)cc2)n1	none
Cc1cccc(C(=O)N2CCc3c(c(C(=O)NCc4ccccc4)nn3C)C2)c1	none
O=C(CCN1CCCCO1)N(Cc1ccccc1)Cc1nccs1	none
CCN(CC)C(=O)c1ccccc1NC(=O)CN1c2ccc(F)cc2-c2ccccc2S1(=O)=O	FECH block active
CCCc1cc(=O)[nH]c(SCc2nc(-c3ccccc3)oc2C)n1	none
CCC(CC)n1nc(C)cc1NC(=O)Cn1cnnn1	none
COc1cc2c(=O)n(Cc3ccc(C(=O)NC4CCCC4)cc3)c(=O)n(CC(N)=O)c2cc1OC	none
CCc1[nH]c2ccc(CNC(=O)c3ccc(Cn4ccnc4)o3)cc2c1C	none
Cc1ccc(C)c(OCC(=O)NCc2nnc3n2CCC3)c1C	none
COc1ccc(CNc2nc3nc(CN4CCOCC4)cc(=O)n3[nH]2)cc1	FECH block active
COc1cccc(CN(C)Cc2cc(C(C)(C)C)n[nH]2)c1O	none

High-throughput results as filed in PubChem BioAssay.
